# Data: PubChem BioAssay (EPA / NIEHS)
# “And” between values parts separate entries of the source, which are not always exact repeats. Identical values can stand only once. Inconclusive results are not listed. The source holds several records for some structures; these can differ, active in one and inactive in another. The source made the active and inactive calls. Rule for the calls: active = hit-call score of the fitted dose curve at least 0.9, where 1 is the maximum; inconclusive = response in the unintended direction; inactive = score below 0.9.
# Read-out: xenobiotic metabolism (CYP1A2), CYP1A2 (gene 1544)
# Test: CLD_CYP1A2_6hr: CellzDirect (CLD) Gene Expression Assay for xenobiotic metabolism (CYP1A2) at 6 hours (AID 2283663);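 for AC50: potency is for induction meaning a rise in mRNA above DMSO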
# Protocol: CLD_6hr is a cell-based, multiplexed-readout assay that uses hepatocyte, a human liver primary cell, with measurements taken at 6 hours after chemical dosing in a 96-well plate.CLD_CYP1A2_6hr is one of 16 assay component(s) measured or calculated from the CLD_6hr assay. It is designed to make measurements of mRNA induction, a form of inducible reporter, as detected with chemiluminescence signals by Quantitative Nuclease Protection Assay (qNPA) technology.Data from the assay component CLD_CYP1A2_6hr was analyzed at the endpoint, CLD_CYP1A2_6hr, in the positive analysis fitting direction relative to DMSO as the negative control and baseline of activity. Using a type of inducible reporter, gain-of-signal activity can be used to understand changes in the reporter gene as they relate to the gene CYP1A2. Furthermore, this assay endpoint can be referred to as a primary readout. To generalize the intended target to other relatable targets, this assay endpoint is annotated to the cyp intended target family, where subfamily is xenobiotic metabolism.
# Human hepatocyte cultures were treated daily for two consecutive days with fresh dosing solutions containing appropriate concentrations of the 320 ToxCast chemicals (chemical identities were blinded to CellzDirect and other ToxCast collaborators), vehicle control (0.2% DMSO), and positive control inducers as summarized in Table 1. Due to the large number of treatment groups and chemicals examined, the ToxCast chemicals were divided into two groups (spanning two independent cultures of hepatocytes from separate donor preparations (Hu778: ToxCast plates 1 and 2; Hu776: ToxCast plates 3 and 4). Each preparation of human hepatocyte cultures was treated with respective vehicle control, medium only control, set of six positive controls/reference chemicals for the five hepatic receptor pathways, and a subset of eight of the ToxCast chemicals (indoxacarb, pyrithiobac-sodium, norflurazon, cyhalofop-butyl, methomyl, thiram, acetochlor, and propiconazole). These replicate data, coupled with internal replicates designed within the blinded ToxCast chemical library, provided additional data to evaluate interindividual differences between hepatocyte preparations and their potential impact on chemical profiles.Cell morphology and integrity were evaluated using phase-contrast microscopy as an indicator of hepatocyte cell health (Tyson & Green, 1987). Cultures for each treatment group (i.e., media, vehicle [0.2% DMSO], positive control inducers [multiple concentrations], and the ToxCast chemicals [multiple concentrations]) were observed and cell morphology was assessed relative to vehicle control cultures at each harvest time point (0, 6, 24, or 48 h). […] Images were evaluated at the conclusion of the study to assess changes in cell integrity and account for the effects of chemical exposure on uncharacteristic changes in concentration-dependent gene expression profiles. The results from these determinations of apparent cytotoxicity were annotated (yes/no) alongside the corresponding qNPA data for reference.At the conclusion of each treatment period, hepatocyte cultures (96-well) were washed with 1 volume of HBSS, lysed by addition of 25 ul ArrayPlate lysis buffer (HTG, Tucson, AZ), and 70 ul/well of Denaturation Oil, denatured by incubation at 95C for 10 min, and frozen at approximately -70C until analysis by nuclease protection assay (qNPA) (Roberts et al., 2007). For qNPA analysis, cell lysates were thawed at 50C for approximately 30 min, qNPA probes were added, and samples were incubated at 95C for 10 min to begin the detection process by denaturing the target RNA, dissociating the duplexes and secondary structure hybridization. At the conclusion of the hybridization period, S1 nuclease reagent was added to each sample to digest all nonprotected nucleotides at 50C for 60-90 min. […]
SMILES,outcome,AC50
COc1nc(C)nc(NC(=O)NS(=O)(=O)c2ccccc2Cl)n1,inactive,0.00149 µM (active)
CC(C)Oc1cc(-n2nc(C(C)(C)C)oc2=O)c(Cl)cc1Cl,,2.19 µM (active)
C=CC1(C)OC(=O)N(c2cc(Cl)cc(Cl)c2)C1=O (stereo not given),,0.828 µM (active)
CCOC(=O)C(Cl)Cc1cc(-n2nc(C)n(C(F)F)c2=O)c(F)cc1Cl (stereo not given),inactive,
CCNc1nc(Cl)nc(NCC)n1,inactive,
Fc1ccc(Oc2ccnc3cc(Cl)cc(Cl)c23)cc1,,5.01 µM (active)
N#Cc1cc(Br)c(O)c(Br)c1,inactive,
COC(=O)C(C)Oc1ccc(Oc2ccc(Cl)cc2Cl)cc1 (stereo not given),inactive,3.97 µM (active) and 4.91 µM (active)
CCOP(=S)(OCC)SCn1c(=O)oc2cc(Cl)ccc21,inactive,
Cc1ccc(-c2c(Cl)nc(C#N)n2S(=O)(=O)N(C)C)cc1,inactive,
CCCN(CCC)c1c([N+](=O)[O-])cc(S(N)(=O)=O)cc1[N+](=O)[O-],inactive,
N#Cc1nn(-c2c(Cl)cc(C(F)(F)F)cc2Cl)c(N)c1S(=O)C(F)(F)F (stereo not given),inactive,
CCCCNC(=O)OCC#CI,inactive,0.591 µM (active)
CCNc1nc(Cl)nc(NC(C)C)n1,,1.62 µM (active)
COc1nc(NC(C)C)nc(NC(C)C)n1,inactive,
COc1cnc(OC)n2nc(NS(=O)(=O)c3c(OCC(F)F)cccc3C(F)(F)F)nc12,,0.255 µM (active)
CCCCOC(=O)c1ccccc1C(=O)OCCCC,inactive,3.87 µM (active)

SMILES,outcome,AC50
O=C(O)COc1nc(Cl)c(Cl)cc1Cl,inactive,
COP(N)(=O)SC (stereo not given),inactive,
CNC(=O)ON=CC(C)(C)SC,inactive,
CC1=C(C(=O)Nc2ccccc2)SCCO1,,7.64 µM (active)
C#CCOS(=O)OC1CCCCC1Oc1ccc(C(C)(C)C)cc1 (stereo not given),,1.9 µM (active)
O=C(Nc1ccccc1)Nc1ccnc(Cl)c1,,8.16 µM (active)
COc1nc(C)nc(NC(=O)NS(=O)(=O)c2ccccc2CCC(F)(F)F)n1,inactive,2.44 µM (active)
CCOC(=O)CC(SP(=S)(OC)OC)C(=O)OCC (stereo not given),,3.97 µM (active)
Cc1c(F)c(F)c(COC(=O)C2C(/C=C(\Cl)C(F)(F)F)C2(C)C)c(F)c1F (stereo not given),inactive,
CON(C)C(=O)Nc1ccc(Cl)c(Cl)c1,,0.752 µM (active)
CCc1nn(C)c(C(=O)NCc2ccc(C(C)(C)C)cc2)c1Cl,,20 µM (active)
C=CCC1=C(C)[C@@H](OC(=O)[C@@H]2[C@@H](C=C(C)C)C2(C)C)CC1=O,inactive,
COP(=S)(OC)Oc1nc(Cl)c(Cl)cc1Cl,,6.12 µM (active)
O=C(O)c1nc(Cl)ccc1Cl,inactive,6.11 µM (active)
CC1COC(Cn2cncn2)(c2ccc(Oc3ccc(Cl)cc3)cc2Cl)O1 (stereo not given),inactive,
N#CC(CCc1ccc(Cl)cc1)(Cn1cncn1)c1ccccc1 (stereo not given),,1.89 µM (active)
CCCCNC(=O)n1c(NC(=O)OC)nc2ccccc21,inactive,
